# Data reported in the supplement of paper PMC11219838.
# Unmarked numbers belong to inactive results.
# Tested on: Caenorhabditis elegans dauer (daf-2(e1370))
# Experiment: proportion of mobile C. elegans dauer larvae relative to DMSO control (fraction of DMSO control); higher = more viable, less nematicidal, active = 0.63 or less; extreme values may be limits of the assay
# Conditions: 60 µM; 5 days; temperature: 20 °C
# Protocol: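 DODA library (846 commercial 1,3,4- and 1,2,4-oxadiazole compounds plus commercial nematicide controls) screened at a single dose of 60 µM (0.6% DMSO) in 96-well plates, two biological replicates. Read-outs: C. elegans N2 L1 survival/reproduction score at day 6, 20 °C (0: 0-10 worms, 1: 11-20, 2: 21-50, 3: >50, 4: overgrown/starved). C. elegans daf-2 dauer, D. dipsaci and M. hapla J2 mobility at day 5, 20 °C, and P. penetrans mobility at day 5, 20 °C, each relative to DMSO controls. M. hapla egg hatching at day 12, 25 °C, relative to the mean of 8 DMSO wells on the same plate.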
row,Compound,proportion of mobile C. elegans dauer larvae
1,Cc1ccc(-c2nc(-c3cccc(C)c3)no2)cc1,1
2,Cc1ccc(-c2nnc(SCc3ccccc3)o2)cc1,0.371 (active)
3,O=C(CSc1nnc(-c2ccc(Br)cc2)o1)N1CCCCCC1,1
4,CCOc1nc(C)ccc1-c1noc(-c2cccc(C)c2)n1,1
5,COc1nc(C)ccc1-c1noc(-c2ccc(C)cc2)n1,1
6,Clc1ccc(OCc2nc(-c3ccncc3)no2)cc1,0.645
7,Cc1cc(OCc2nc(-c3ccccn3)no2)ccc1Br,1
8,CCOc1ccccc1-c1nc(-c2ccc(Cl)cc2)no1,1
9,CCc1ccc(OCc2nc(-c3cccc(OC)c3)no2)cc1,1
10,O=C(CSc1nnc(-c2cccc(Cl)c2)o1)N1CCCCC1,1
11,CCOc1ccccc1-c1nnc(SCC(=O)N2CCC(C)CC2)o1,1
12,Cc1ccc(-c2nnc(SCc3ccc(Br)cc3)o2)cc1,1
13,Cc1ccc(-c2noc(-c3ccc(Br)cc3)n2)cc1,1
14,CCCCCSc1nnc(-c2ccc(Cl)cc2Cl)o1,1
15,COc1ccc(-c2nnc(SCc3ccccc3)o2)cc1,1
16,Cc1cc(OCc2nc(-c3ccccn3)no2)ccc1Cl,1
17,O=C(CSc1nnc(-c2ccc(Br)cc2)o1)NC1CCCC1,1
18,Cc1cc(Cl)ccc1OCc1nc(-c2ccncc2)no1,1
19,Cc1cc(OC(C)c2nc(-c3cccnc3)no2)ccc1Cl (stereo not given),1
20,Cc1ccc(OCc2nc(-c3ccc(Cl)cc3)no2)cc1,1

row,Compound,proportion of mobile C. elegans dauer larvae
1,Cc1ccccc1-c1noc(-c2ccc(F)cc2)n1,1
2,O=C(CSc1nnc(-c2ccc(Br)cc2)o1)NC1CCCCC1,1
3,Cc1ccc(-c2nnc(SCC(=O)Nc3ccc(Br)c(C)c3C)o2)cc1,1
4,CNC(=O)c1ccccc1-c1nc(-c2ccccc2Cl)no1,1
5,Fc1cccc(-c2nc(-c3ccccc3)no2)c1,1
6,Cc1ccc(C(=O)CSc2nnc(-c3ccccc3)o2)cc1,1
7,COc1ccc(CSc2nnc(-c3ccc(Cl)cc3Cl)o2)cc1,1
8,COc1ccc(-c2noc(-c3ccc(C)cc3)n2)cc1,1
9,CC(=O)Nc1ccc(NC(=O)c2ccccc2-c2nc(-c3ccccc3Cl)no2)cc1,1
10,Clc1cccc(OCc2nc(-c3cccs3)no2)c1,0.5 (active)
11,CCOc1nc(-c2ccccc2)ccc1-c1noc(CC)n1,1
12,O=C(CSc1nnc(-c2ccccc2)o1)N1CCc2ccccc21,1
13,Cn1cc(C(=O)CSc2nnc(-c3cccc(Cl)c3)o2)c2ccccc21,1
14,COc1ccc(Cl)cc1NC(=O)CSc1nnc(-c2ccco2)o1,1
15,Brc1ccccc1-c1nc(-c2ccccc2)no1,0.676
16,COc1ccc(-c2nnc(SCC(=O)Nc3ccc(Cl)c(Br)c3)o2)cc1,1
17,O=C(CSc1nnc(-c2cccc(Cl)c2)o1)NC1CCCCC1,1
18,COc1cccc(-c2nc(-c3ccc(F)cc3)no2)c1,1
19,Clc1ccc(OCc2nc(-c3ccc4c(c3)OCO4)no2)cc1,1
20,Fc1ccc(-c2noc(COc3ccccc3Cl)n2)cc1,1
